The source of these data is ChEMBL document CHEMBL4513216, “Probing the Open Global Health Chemical Diversity Library for Multistage-Active Starting Points for Next-Generation Antimalarials” (ACS Infect Dis, 2020).

About 2,700 (4%) of roughly 68,000 compounds showed an effect of 50% or more. What follows is part of a selection rich in strong results, with near analogues and random picks from the rest.

The test relates to Plasmodium berghei. Kind of test: Screen against P. berghei liver stage (PbLuc), transformed with Luciferase, at 2uM. The note with it: tested at 2 uM. The format is functional, HepG2.
As to `C1=CCN(c2nc(CC3CC3)nc3c2CCN(C2CCOCC2)CC3)C1`, the INHIBITION was determined as -59.35%.
Consider `COc1cccn(CC(=O)N2CCCC3(CCCCC3)C2)c1=O`, for which the INHIBITION was 26.14%.
Regarding `CC(C)Oc1ccc(CSc2nnc(CN3CCCC3=O)o2)cc1`, the INHIBITION is reported as 0.63%.
For `CCc1cnc(N)nc1NC(C)c1ccc(C)c(C)c1` (configuration not stated) the value was 35.84%; for `CC(=O)N[C@H]1CCO[C@@H](c2cccc(NC(=O)Cc3ccccc3)c2)C1`, 0.93%.
For the compound `O=C(CCCC(=O)NCc1cccc(Br)c1)NCCN1CCCC1`, the INHIBITION was determined as -32.11%.
Take `CO[C@@H]1CCC[C@@H](N(C)C(=O)c2cc(F)ccc2F)[C@H]1O`: the INHIBITION is on record as 53.16%.
For the compound `Cc1cc2nc(SCC(=O)N3CCOCC3)n(CCC(C)C)c(=O)c2[nH]1`, the INHIBITION is 44.15%.
As for `Cc1cnn(CCNCc2cccnc2)c1`, the INHIBITION was 0.9%.
For `COCC(O)CN(C)C(=O)NCc1ccc(-c2ccn[nH]2)cc1` (configuration not stated), the INHIBITION is reported as -0.21%.
On to `COc1ccc2c(c1)CCN(Cc1cscn1)CC2`, for which the INHIBITION was 1.54%.
In the case of `CC(C)CNC(=O)[C@H]1CCS(=O)(=O)[C@@H]2CN(Cc3ccc(Cl)cc3)C[C@H]12`, the INHIBITION is 8.13%.
On to `COc1ccc(F)cc1S(=O)(=O)N1CCC(OC)CC1`, for which the INHIBITION worked out at 28.55%.
As to `CC1CCCN(CCNC(=O)c2ccn(-c3ccccc3)n2)C1` (configuration not stated), the INHIBITION is given as -61.61%.
For the compound `O=C1CCN(C(=O)C2(c3ccc(F)cc3)CCOCC2)CCN1`, the INHIBITION is given as 63.46%.
For `CCCn1nc2c(cc1=O)CN(Cc1ncc(C(C)(C)C)o1)CC2` the value was 27.85%; for `N#Cc1ccccc1CN1C[C@H]2CC[C@@H](C1)N(CC1CCC1)C2=O`, -39.43%.
Take `CC(Cn1ccnc1)NCc1csc2c1CCCC2` (configuration not stated): the INHIBITION is 66.4%.
`CCc1ccc(S(=O)(=O)Nc2ccncc2)s1`: the INHIBITION came out at -13.03%.
For `CS(=O)(=O)N1CC2(CCCN(CC3CC3)C2)Cc2ccccc21` (configuration not stated) the value was 34.09%; for `CC(C)c1nc(CN(C)C2CCN(CCn3cc(C#N)cn3)C2)no1` (configuration not stated), 60.09%; for `Fc1cccc2ncnc(NCCCc3ccncc3)c12`, 54.3%.
For the compound `Cn1ccnc1CN1CCCC2(CCN(CC3CCCO3)CC2)C1` (configuration not stated), the INHIBITION worked out at 26.46%.
Turning to `c1ccc(C(c2ccccc2)N2CCN(CCn3cncn3)CC2)cc1`, the INHIBITION was 35.54%.
In the case of `CCS(=O)(=O)CCCOc1nc(-c2ccccc2Cl)no1` it was -5.27%; in that of `COCC(=O)N1CCC(c2cc3ncccc3c(O)n2)CC1`, 19.89%; in that of `Cc1cc(N2CCN(Cc3ccsc3)C(CCO)C2)nc(N)n1` (configuration not stated), 34%.
On to `O=C(NCC(=O)N1CCCC1)c1nc(Cc2c(Cl)cccc2Cl)no1`, for which the INHIBITION is 57.4%.
Take `CN1CCCC(CCC(=O)NCCCn2ncc3ccccc32)C1` (configuration not stated): the INHIBITION is 46.95%.
Turning to `CC(C)COCC1CN(Cc2ccoc2)Cc2ncn(C)c21` (configuration not stated), the INHIBITION is reported as -13.32%.
In the case of `CC(C)c1nnc2n1CCN(C(=O)c1ccc3cc[nH]c3c1)C2` it was 45.92%; in that of `Cc1ccc2cc(C3(O)CCN(C(=O)[C@@H]4CCCCN4)CC3)ccc2n1`, 53.98%; in that of `COc1ccc2[nH]c3c(c2c1)CN(c1cc(NCCO)nc(N)n1)CC3`, 13.24%.
On to `NC(=O)c1ccc(NC2CCOC3(CCCC3)C2)nn1` (configuration not stated), for which the INHIBITION is recorded as -0.45%.
In the case of `CCc1ccc(O)c(C(=O)N2CCCN(CC(=O)N(CC)CC)CC2)c1`, the INHIBITION was 46.3%.
As for `CCOC(=O)CC(C)Nc1nc(C2CCCC2)nc2c1cnn2C` (configuration not stated), the INHIBITION was 57.64%.
In the case of `Cc1nnc(CN(C)CCCOc2cccc(Cl)c2)o1` it was -33.74%; in that of `Cc1nc(NCCc2noc(C3CCCO3)n2)c2sccc2n1` (configuration not stated), 49.63%; in that of `CCNC(=O)C(C)NC(=O)Nc1ccccc1Cl` (configuration not stated), 12.43%.
Turning to `CCCNc1ncc(CN2CCC3(CCNC(=O)CC3)CC2)cn1`, the INHIBITION is 56.78%.
For the compound `CN(C(=O)Cc1ccc(NC(=O)NC2CCC2)cc1)c1ccccc1`, the INHIBITION came to 43.21%.
For `CCn1c(-c2ccccc2)nn(CC(=O)NCCc2ccc(C)s2)c1=O` the value was 47.25%.
For the compound `CC(C)CCN1C[C@@H]2C[C@H](C(=O)Nc3cccnc3)[C@H](C1)O2`, the INHIBITION was 26.76%.
On to `CCOCCN1CCc2cncnc2C1`, for which the INHIBITION is listed as 31.51%.
Consider `Cn1cc(Br)c(=O)c(NS(=O)(=O)c2ccc(F)cc2)c1`, for which the INHIBITION is on record as 55.04%.
For the compound `COCCN1CCN(c2cccc(C)n2)Cc2ccc(C)nc21`, the INHIBITION is listed as -21.77%.
For `CCCc1cc(NCCN2CCNC2=O)n2nccc2n1`, the INHIBITION is reported as 68.39%.
For the compound `Cc1nn(C)c(Cl)c1C1CCCN1CC(=O)N1CCCCC1` (configuration not stated), the INHIBITION came out at -0.9%.
Take `O=C(c1ccccc1)N1CCOC2(CCN(Cc3cccs3)CC2)C1`: the INHIBITION is reported as 20.51%.
`CCCOc1ccc(CC2=NC(C)(CO)CO2)cc1` (configuration not stated): the INHIBITION is -27.61%.
On to `CN(Cc1ccncc1)C1COC2(CCN(Cc3nccn3C)CC2)C1` (configuration not stated), for which the INHIBITION was 64.31%.
For the compound `Cc1ccc(C(=O)N2CCC3(CC2)CCN(CCN(C)C)C3=O)cn1`, the INHIBITION came out at 39.92%.
`CS(=O)(=O)NC(=O)c1ccn(-c2ccccc2Cl)n1`: the INHIBITION was -61.69%.
For `COCC1CN(Cc2ccoc2)Cc2nn(C)cc21` (configuration not stated), the INHIBITION was 17.69%.
On to `CC(=O)Nc1ccc(CNc2ccn(Cc3ccccc3)n2)cc1`, for which the INHIBITION is given as 35.56%.
For the compound `O=C1N(Cc2ccccc2)C[C@H]2CN(Cc3ccccc3Cl)CCN12`, the INHIBITION worked out at 64.44%.
Take `Cc1cccc(CNC2CCCc3c2cnn3Cc2ccccc2)c1` (configuration not stated): the INHIBITION is -2.26%.
As for `CC1CN(Cc2ccccc2)CCCN1CCS(C)(=O)=O` (configuration not stated), the INHIBITION came to -7.07%.
For `OC(c1ccccn1)C1CCN(Cc2cc3n(n2)CCNC3)CC1` (configuration not stated) the value was 60%.
`CCC1CN(Cc2cccc(C(=O)N(C)C)c2)CCN1CCOC` (configuration not stated): the INHIBITION is 2.77%.
For `COCCc1noc(CN(C)C2CCCN(c3cccnn3)C2)n1` (configuration not stated) the value was 1.07%; for `OC1(Cn2ccc3ncccc32)CCN(Cc2ccccc2F)CC1`, 22.81%.
`CCc1cc(N2CCCNCC2)n2nc(C)c(C)c2n1`: the INHIBITION amounted to 14.23%.
On to `Nc1nc2cn(C3CCCC3)c(=O)c-2c[nH]1`, for which the INHIBITION is listed as -33.11%.
`CCC1=NC(SCC(=O)c2ccc(C)cc2)c2cc(CC)sc2N1` (configuration not stated): the INHIBITION worked out at 33.58%.
For `CC(c1ccc(F)c(F)c1)N1CCN(Cc2nccn2C)CC1` (configuration not stated) the value was 62.13%.
For `CC(C#N)CN(C)Cc1cc(Cl)cc2cccnc12` (configuration not stated) the value was 28.91%.
In the case of `Cc1cc(C)nc(C2CCN(C(=O)CCn3nnc4ccccc43)C2)n1` (configuration not stated) it was 13.22%; in that of `CN(C)c1ncc(CNC2CC(=O)N(CCc3cccc(Cl)c3)C2)s1` (configuration not stated), 35.26%.
`CO[C@H]1CO[C@@]2(CCCN(S(=O)(=O)c3ccccc3)C2)C1`: the INHIBITION is reported as -1.81%.
As for `CC(=O)c1c(C)nn(CC(=O)Nc2ccc(F)cc2)c1C`, the INHIBITION amounted to -16.43%.
Consider `COCc1cc(CNC(=O)c2c(O)cccc2O)n[nH]1`, for which the INHIBITION is 30.93%.
For the compound `c1cc(CN2CCC(c3nnc4n3CCCCC4)CC2)c2nonc2c1`, the INHIBITION is on record as -60.89%.
For the compound `COc1ccccc1CNC(=O)CN(C)C(C)c1nccs1` (configuration not stated), the INHIBITION amounted to 38.91%.
Consider `CSc1ccccc1-n1ccnc1-c1cn(C2CCNCC2)nn1`, for which the INHIBITION is listed as 14.55%.
On to `Cc1ccc(CN2CC[C@H]3CO[C@H](CN(C)Cc4ccco4)[C@H]3C2)s1`, for which the INHIBITION amounted to 59.03%.
In the case of `CC(C)CNc1nnc(SC(C(=O)NCc2cccnc2)C(C)C)s1` (configuration not stated) it was -16.56%; in that of `CCN(CC)C(=O)CNC(=O)N1CCC(c2ccc(OC)cc2)C1` (configuration not stated), 26.44%; in that of `CCCn1ncc(C2CC(=O)NCc3nc4sc(C)cn4c32)c1C` (configuration not stated), 55.36%.
In the case of `CCC(O)CN1CCN(C(=O)c2ccn(-c3ccccc3)n2)CC1` (configuration not stated) it was 14.97%.
With `O=S(=O)(c1ccccc1)N1C[C@@H]2COC[C@]2(CN2CCOCC2)C1`, the INHIBITION is on record as 29.19%.
For `CC(C)(CNc1ccc(S(=O)(=O)C(F)F)cc1)N1CCOCC1`, the INHIBITION was 5.02%.
Turning to `COCc1nc(C(=O)NS(=O)(=O)c2ccc(Cl)cc2F)cs1`, the INHIBITION is recorded as -7.88%.
In the case of `Cc1cc(C(=O)NCc2cccnc2OC(C)C)no1`, the INHIBITION was found to be 51.19%.
Regarding `COc1ccc(CN(C)C(=O)Cc2c(C)nn(C)c2C)cc1F`, the INHIBITION is listed as 51.31%.
In the case of `[O-][S+](CCN1CCc2[nH]nc(C(F)(F)F)c2C1)c1ccccc1` (configuration not stated) it was -62.71%; in that of `CC1COCCN1Cc1nc(Cc2ccccc2)no1` (configuration not stated), -23.37%.
`CCn1nc2c(cc1=O)CN(Cc1nc(-c3ccccn3)no1)CC2`: the INHIBITION is given as -27.03%.
As to `CCCC(NC(=O)c1cncc(C)c1)c1nnn[nH]1` (configuration not stated), the INHIBITION is -10.41%.
For `O=C1NCC2(CCCN(Cc3cccnc3)C2)Oc2ccccc21` (configuration not stated), the INHIBITION was determined as 24.06%.
For the compound `O=C(NC1CC1)[C@@H]1CCO[C@@H]2CCN(CC3CCC3)C[C@H]21`, the INHIBITION turned out to be 9.98%.
Take `CCN1CCN(C)C2(CCN(C(=O)CC(F)(F)F)CC2)C1=O`: the INHIBITION is on record as -2.81%.
Regarding `CC(=O)N1C(CN2CCCC2)C[C@@H]2CN(C(=O)c3ccoc3)CC[C@@H]21` (some centres not stated), the INHIBITION turned out to be 4%.
As for `COCC(NC(=O)c1cnn(C)c1)c1cccc(C(F)(F)F)c1` (configuration not stated), the INHIBITION was 31.38%.
For `Cc1ccc2c(c1)C(=O)NCC1(CCN(C(=O)c3csc(C)c3)CC1)O2` the value was 38.75%; for `O=C(Cc1ccc2c(c1)OCCO2)NC1CC1`, 23.31%.
For `O=C(c1nc(COc2ccc3c(c2)OCO3)no1)N1CCCC1`, the INHIBITION is listed as 2.41%.
For `O=C1CCC2(CCCN(C(=O)Cc3cccnc3)C2)N1` (configuration not stated) the value was 29.3%; for `Cc1nc2sccn2c1C(=O)N1CCc2c(nc(N(C)C)[nH]c2=O)C1`, 68.02%.
As for `Cc1ccc(CN(C)C(=O)Cn2nc(-c3ccc(F)cc3)oc2=O)cc1`, the INHIBITION is 5.28%.
Consider `c1ccc(-c2cc(CN3C[C@H]4CC[C@@H](C3)N(CC3CCC3)C4)on2)cc1`, for which the INHIBITION is 34.16%.
For the compound `COc1ccc(Cl)cc1-n1cnc(CCNC(C)=O)c1`, the INHIBITION amounted to 26.74%.
